According to PubChem BioAssay (NCATS):
Values joined by “and” are separate entries in the source; they are usually repeats but may differ in a detail not shown here. Identical values can stand only once. Records with an inconclusive call do not appear. Active and inactive are the calls of the source. Unless noted, calls follow the shape of the dose curve; as a rule, active = well fitted curve in the direction sought with a large enough effect; inconclusive = small, poorly fitted or top-dose-only effect, or another doubt; inactive = no such curve, though single readings can be large; an effect the other way counts as inactive or inconclusive.

Columns and labels:
[1] = Primary qHTS for small molecule stabilizers of the endoplasmic reticulum resident proteome: Secreted ER Calcium Modulated Protein (SERCaMP) assay (AID 1508630); also: % is scaled to controls: 0 for no effect and ±100 for the full control effect
Method in brief: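 The SH-SY5Y reporter protocol was run at 3 concentrations up to 38.3 uM (primary) or 11 concentrations (follow-up): 16 h compound, 100 nM thapsigargin for 4 h, then extracellular luciferase luminescence.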

[2] = A High-Content qHTS Against Drug Library for the Identification of Small Molecules that Inhibit DYT1 Early Onset Primary Dystonia-Associated Cell Pathology (AID 1645839; calls by dose curve; also: potency is read from the fitted curve at half-maximal effect)
Method in brief: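 High-content imaging quantified EGFP-TorsinA mislocalization in HEK293-derived cells inducibly expressing DYT1 mutant torsinA, after 48 h exposure to compound given together with tetracycline induction. Cell count served as a toxicity channel alongside %pathology.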

[3] = target: Cytochrome P450 2C9 (Homo sapiens) (UniProt P11712); assay: Cytochrome P450 family 2 subfamily C member 9 (CYP2C9) small molecule antagonists: luciferase biochemical (cell-free) qHTS assay (AID 1645842; active = well fitted curve in the direction sought with a large enough effect in the repeat runs; an effect the other way counts as inactive or inconclusive; also: nearly all actives have a fitted effect of over 55% in size; also: potency is read from the fitted curve at half-maximal effect; as to activity change, negative = inhibition: % is scaled to controls: 0 for no effect and ±100 for the full control effect)
Method in brief: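 P450-Glo CYP2C9 system: proluciferin substrate with enzyme in mix containing 0.4% BSA, 10 min at room temperature, then NADPH regeneration solution added and incubated 1 h at 37C. Detection reagent stopped reaction; luminescence read after 20 min as RLU.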

[4] = Primary qHTS for inhibitors of nuclear receptor binding SET domain protein 2 (NSD2) in an isogenic RCH-ACV NSD2 p.E1099K mutant (9B) (AID 1645876); also: nearly all actives have a fitted effect of over 70% in size; also: potency is read from the fitted curve at half-maximal effect
[5] = target: Cytochrome P450 2D6 (Homo sapiens) (UniProt P10635); assay: Cytochrome P450 family 2 subfamily D member 6 (CYP2D6) small molecule antagonists: luciferase biochemical (cell-free) qHTS assay (AID 1645840; active = well fitted curve in the direction sought with a large enough effect in the repeat runs; an effect the other way counts as inactive or inconclusive; also: nearly all actives have a fitted effect of over 55% in size; also: potency is read from the fitted curve at half-maximal effect; as to activity change, negative = inhibition: % is scaled to controls: 0 for no effect and ±100 for the full control effect)
Method in brief: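 P450-Glo CYP2D6 system: proluciferin substrate converted by enzyme to luciferin, read by luminescence proportional to activity. Enzyme-substrate mix with compound 10 min at room temperature, then NADPH regeneration 1 h before detection reagent.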

[6] = Cytotoxicity counterscreen for inhibitors of SARS-CoV-2 cell entry (AID 1645845; calls by dose curve; also: nearly all actives have a fitted effect of over 50% in size)
Method in brief: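 ATP-content luminescence (ATPLite 1step, 15 min RT) read after 48 h compound exposure of Expi293F cells stably expressing human ACE2; normalized to cells-only wells and media-only wells.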

[7] = Primary qHTS to identify inhibitors of SARS-CoV-2 cell entry (AID 1645846; calls by dose curve; also: nearly all actives have a fitted effect of over 45% in size; also: potency is read from the fitted curve at half-maximal effect); conditions: activity change, negative = inhibition: at 57.1 µM (top of the series) unless noted
Method in brief: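 Using luciferase-reporting pseudoviruses carrying Wuhan-Hu-1 spike, the screen tracks entry into stably ACE2-expressing cells over 48 hr. Activity is expressed relative to spike particles versus particles lacking any fusion protein.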

[8] = Primary qHTS for inhibitors of nuclear receptor binding SET domain protein 2 (NSD2) in an RCH-ACV wild type WT cells (2C) (AID 1645877); also: nearly all actives have a fitted effect of over 70% in size; also: potency is read from the fitted curve at half-maximal effect
Papain (Carica papaya) = Papain (Carica papaya) (UniProt P00784); assay: Primary qHTS assay for inhibitors of the protease papain (AID 1645873);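 also: papain turnover of Z-FR-AMC read as the AMC fluorescence gain over 10 min; % is scaled to controls: 0 for no effect and ±100 for the full control effect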
[9] = target: Rap guanine nucleotide exchange factor 3 (Homo sapiens) (UniProt O95398); assay: Confirmatory qHTS for agonist of cAMP-regulated guanine nucleotide exchange factor 3 (EPAC1) (AID 1645881);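 also: EPAC1 catalysed release of BODIPY-GDP from Rap1B seen as fluorescence loss; 100% = effect of cAMP agonist control; nearly all actives have a fitted effect of over 75% in size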
[10] = target: Rap guanine nucleotide exchange factor 4 (Homo sapiens) (UniProt Q8WZA2); assay: Confirmatory qHTS for agonist of cAMP-regulated guanine nucleotide exchange factor 4 (EPAC2) (AID 1645884);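 also: nucleotide exchange releases bodipy-GDP from Rap1 and this lowers its fluorescence; % is scaled to controls: 0 for no effect and ±100 for the full control effect; nearly all actives have a fitted effect of over 65% in size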
[11] = target: Rap guanine nucleotide exchange factor 4 (Homo sapiens) (UniProt Q8WZA2); assay: Confirmatory qHTS for antagonist of cAMP-regulated guanine nucleotide exchange factor 4 (EPAC2) (AID 1645885); also: potency is read from the fitted curve at half-maximal effect; nearly all actives have a fitted effect of over 25% in size
[12] = target: N-terminal Xaa-Pro-Lys N-methyltransferase 1 (Homo sapiens) (UniProt Q9BV86); assay: Confirmatory qHTS for Inhibitors of N-terminal methyltransferase 1 (NTMT1): MTaseGlo Assay (AID 1645874); conditions: NTMT1 enzyme, MTase-Glo SAH luminescence; also: potency is read from the fitted curve at half-maximal effect; nearly all actives have a fitted effect of over 65% in size
Method in brief: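 MTase-Glo luminescence measured SAH formed by 125 nM NTMT1 from 100 uM SAM and 1 uM SPKRIA peptide over 30 min at room temperature, following 15 min compound preincubation. Percent inhibition against no-enzyme and DMSO controls gave 4-parameter Hill fits.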

Cytochrome P450 2D6 (Homo sapiens), sequence (P10635 whole entry, looked up): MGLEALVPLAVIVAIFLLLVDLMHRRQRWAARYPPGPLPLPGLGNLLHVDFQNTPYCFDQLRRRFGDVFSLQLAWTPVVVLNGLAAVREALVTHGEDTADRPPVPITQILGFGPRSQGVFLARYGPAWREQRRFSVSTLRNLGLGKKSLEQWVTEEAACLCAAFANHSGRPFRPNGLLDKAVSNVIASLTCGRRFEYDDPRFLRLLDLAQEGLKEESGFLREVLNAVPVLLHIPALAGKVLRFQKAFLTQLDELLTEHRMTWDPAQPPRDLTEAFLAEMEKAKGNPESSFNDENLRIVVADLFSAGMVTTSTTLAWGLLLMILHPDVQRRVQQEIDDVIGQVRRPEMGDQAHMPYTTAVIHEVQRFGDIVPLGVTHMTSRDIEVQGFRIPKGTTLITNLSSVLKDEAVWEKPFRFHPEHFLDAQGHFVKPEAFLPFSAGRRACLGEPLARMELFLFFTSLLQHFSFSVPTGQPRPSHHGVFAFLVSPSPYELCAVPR
Cytochrome P450 2C9 (Homo sapiens), sequence (P11712 whole entry, looked up): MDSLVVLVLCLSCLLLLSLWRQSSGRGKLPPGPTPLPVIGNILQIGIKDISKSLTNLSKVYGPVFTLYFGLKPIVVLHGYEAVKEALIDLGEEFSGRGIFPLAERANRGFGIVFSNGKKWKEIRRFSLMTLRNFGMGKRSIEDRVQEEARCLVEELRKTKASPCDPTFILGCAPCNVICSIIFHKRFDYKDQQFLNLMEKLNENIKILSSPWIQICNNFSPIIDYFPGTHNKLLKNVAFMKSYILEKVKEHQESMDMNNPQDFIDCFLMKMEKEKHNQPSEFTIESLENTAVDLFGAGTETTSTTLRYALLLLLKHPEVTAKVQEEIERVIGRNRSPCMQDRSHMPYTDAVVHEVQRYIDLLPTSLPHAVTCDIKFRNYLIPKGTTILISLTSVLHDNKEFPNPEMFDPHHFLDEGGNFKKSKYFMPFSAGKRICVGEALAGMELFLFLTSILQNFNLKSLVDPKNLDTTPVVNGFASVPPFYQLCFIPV
Rap guanine nucleotide exchange factor 4 (Homo sapiens), sequence (Q8WZA2 whole entry, looked up): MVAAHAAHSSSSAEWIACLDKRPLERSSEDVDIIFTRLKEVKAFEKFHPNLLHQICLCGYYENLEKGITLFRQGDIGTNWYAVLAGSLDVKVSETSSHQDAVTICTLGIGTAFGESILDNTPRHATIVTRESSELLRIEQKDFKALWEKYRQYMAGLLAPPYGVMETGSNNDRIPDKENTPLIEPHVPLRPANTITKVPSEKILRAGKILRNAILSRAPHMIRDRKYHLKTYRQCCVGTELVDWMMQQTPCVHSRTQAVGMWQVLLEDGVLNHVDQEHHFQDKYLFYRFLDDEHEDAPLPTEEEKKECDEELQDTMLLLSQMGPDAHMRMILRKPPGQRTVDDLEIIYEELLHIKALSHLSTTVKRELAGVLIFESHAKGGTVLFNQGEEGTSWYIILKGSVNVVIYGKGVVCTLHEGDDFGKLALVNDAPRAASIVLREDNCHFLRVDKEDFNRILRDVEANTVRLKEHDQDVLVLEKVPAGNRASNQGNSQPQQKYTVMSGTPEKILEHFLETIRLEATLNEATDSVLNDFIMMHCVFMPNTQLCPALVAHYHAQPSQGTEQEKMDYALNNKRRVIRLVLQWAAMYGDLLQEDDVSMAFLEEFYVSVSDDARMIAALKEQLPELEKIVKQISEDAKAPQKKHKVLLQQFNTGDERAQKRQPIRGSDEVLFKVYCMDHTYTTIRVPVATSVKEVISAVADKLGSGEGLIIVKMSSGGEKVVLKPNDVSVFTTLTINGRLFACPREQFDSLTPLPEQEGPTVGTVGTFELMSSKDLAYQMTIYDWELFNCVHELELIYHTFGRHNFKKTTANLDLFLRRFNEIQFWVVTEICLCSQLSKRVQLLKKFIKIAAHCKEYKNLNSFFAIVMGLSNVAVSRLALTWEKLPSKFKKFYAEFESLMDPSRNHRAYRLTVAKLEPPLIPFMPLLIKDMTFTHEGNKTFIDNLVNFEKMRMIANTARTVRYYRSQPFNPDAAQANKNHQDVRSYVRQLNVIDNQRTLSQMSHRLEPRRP
Rap guanine nucleotide exchange factor 3 (Homo sapiens), sequence (O95398 whole entry, looked up): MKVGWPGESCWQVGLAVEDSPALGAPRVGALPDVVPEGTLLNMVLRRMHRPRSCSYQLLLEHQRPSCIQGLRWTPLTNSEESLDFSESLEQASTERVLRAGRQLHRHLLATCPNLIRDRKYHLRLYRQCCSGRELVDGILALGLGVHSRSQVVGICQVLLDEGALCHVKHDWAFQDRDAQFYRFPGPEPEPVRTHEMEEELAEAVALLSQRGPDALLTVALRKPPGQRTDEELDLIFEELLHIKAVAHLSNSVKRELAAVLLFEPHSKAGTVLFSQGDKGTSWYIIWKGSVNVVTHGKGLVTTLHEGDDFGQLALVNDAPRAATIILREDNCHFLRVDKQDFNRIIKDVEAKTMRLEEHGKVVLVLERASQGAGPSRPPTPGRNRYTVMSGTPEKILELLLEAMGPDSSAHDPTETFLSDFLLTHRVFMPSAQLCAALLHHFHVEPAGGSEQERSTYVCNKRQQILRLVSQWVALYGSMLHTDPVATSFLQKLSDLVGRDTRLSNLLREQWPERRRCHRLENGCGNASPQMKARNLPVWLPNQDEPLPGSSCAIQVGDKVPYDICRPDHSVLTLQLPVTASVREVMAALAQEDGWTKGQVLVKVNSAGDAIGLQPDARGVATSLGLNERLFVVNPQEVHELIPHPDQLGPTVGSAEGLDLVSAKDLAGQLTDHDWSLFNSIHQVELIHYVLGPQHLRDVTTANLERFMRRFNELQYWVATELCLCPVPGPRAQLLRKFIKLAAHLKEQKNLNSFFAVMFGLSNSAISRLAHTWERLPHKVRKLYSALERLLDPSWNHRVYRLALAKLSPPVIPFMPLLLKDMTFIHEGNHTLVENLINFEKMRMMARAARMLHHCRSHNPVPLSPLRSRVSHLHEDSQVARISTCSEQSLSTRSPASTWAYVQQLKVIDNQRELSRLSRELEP
N-terminal Xaa-Pro-Lys N-methyltransferase 1 (Homo sapiens), sequence (Q9BV86 whole entry, looked up): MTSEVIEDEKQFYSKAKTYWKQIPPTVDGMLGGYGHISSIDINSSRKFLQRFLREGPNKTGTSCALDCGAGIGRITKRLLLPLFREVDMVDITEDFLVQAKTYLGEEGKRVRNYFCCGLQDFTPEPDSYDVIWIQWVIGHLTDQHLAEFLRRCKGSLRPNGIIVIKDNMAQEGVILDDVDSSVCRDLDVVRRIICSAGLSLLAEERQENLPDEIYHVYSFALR
Papain (Carica papaya), sequence (P00784 whole entry, looked up): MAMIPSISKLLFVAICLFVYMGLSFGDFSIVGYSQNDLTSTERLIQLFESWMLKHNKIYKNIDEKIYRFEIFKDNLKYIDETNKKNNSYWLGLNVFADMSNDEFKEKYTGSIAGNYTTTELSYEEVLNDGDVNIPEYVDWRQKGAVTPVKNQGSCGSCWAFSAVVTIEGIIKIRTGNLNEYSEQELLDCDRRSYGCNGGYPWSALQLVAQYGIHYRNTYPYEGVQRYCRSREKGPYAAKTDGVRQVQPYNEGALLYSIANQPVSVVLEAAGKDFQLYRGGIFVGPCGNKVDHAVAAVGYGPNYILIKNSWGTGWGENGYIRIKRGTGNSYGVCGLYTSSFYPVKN

O=S(=O)(c1ccc(Cl)cc1)c1ccc(Cl)cc1
inactive: Potency [1] | Potency [2] | Potency [4]
active: Potency [3] 27.8 µM

C1CCC(NC2CCCCC2)CC1
inactive: Potency [1] | Potency [2] | Potency [3] | Potency [6] | Potency [7]
active: Potency [5] 1.23 µM

Nc1ccc(Sc2ccc(N)cc2)cc1
active: Potency [5] 24.5 µM | Potency [3] 0.92 µM
inactive: Potency [1]

C[C@@H]1CC[C@H]2[C@@H](C)C(=O)O[C@@H]3O[C@@]4(C)CC[C@H]1[C@]32OO4
inactive: Potency [1]

O=C(O)c1cc(Oc2ccc(C(F)(F)F)cc2Cl)ccc1[N+](=O)[O-]
inactive: Potency [1] | Potency [2]

CC(O)CN1CCN(CC(=O)[O-])CCN(CC(=O)[O-])CCN(CC(=O)[O-])CC1.[Gd+3] (stereo unspecified)
inactive: Potency [1] | Potency [2] | Potency [3] | Potency [4] | Potency [8]

O=C(O)C(Cl)Cl
inactive: Potency [1] | Potency [2] | Potency [5] | Potency [3] | Potency [4] | Potency [8]

CC(=O)O[C@@]12CO[C@H]1C[C@H](O)[C@@]1(C)C(=O)[C@H](O)C3=C(C)[C@@H](O)C[C@@](O)([C@@H](OC(=O)c4ccccc4)[C@@H]21)C3(C)C
inactive: Potency [1]

O=[N+]([O-])c1ccc([As](=O)(O)O)cc1
1.4%: activity change, negative = inhibition [7]
inactive: Potency [1] | Potency [5] | Potency [3] | Potency [6]

O=C(O)COc1ccccc1
inactive: Potency [1] | Potency [2] | Potency [5] | Potency [3] | Potency [6] | Potency [7] | Potency [4]

Fc1cc(Br)ccc1CBr
inactive: Potency [1] | Potency [2] | Potency [3] | Potency [4] | Potency [8]

CC(C)(C)C(O)C(Oc1ccc(Cl)cc1)n1cncn1 (stereo unspecified)
active: Potency [3] 21.2 µM
inactive: Potency [1] | Potency [2]

O=[N+]([O-])c1cc([N+](=O)[O-])c2ccccc2c1
inactive: Potency [1] | Potency [2] | Potency [5] | Potency [3] | Potency [4] | Potency [8]

CC(Cc1ccc(O)cc1)NCC(O)c1cc(O)cc(O)c1 (stereo unspecified)
inactive: Potency [1] | Potency [2] | Potency [3] | Potency [6] | Potency [7] | Potency (Papain (Carica papaya))

C[C@@]12OC(=O)[C@]1([C@@H](O)[C@@H]1C=CCCC1)NC(=O)[C@H]2CCCl
inactive: Potency [1]

CCC(=O)O[C@@H]1C=C2CCC3C(CCC4(C)C3CC[C@@H]4OC(=O)CC)C2CC1 (stereo partly specified)
4.26%: activity change, negative = inhibition [7]
active: Potency [3] 19.5 µM
inactive: Potency [1] | Potency [2] | Potency [6] | Potency [4]

CCCCCCCCCCCCCCCC[N+](C)(C)C
active: Potency [2] 12.6 µM | Potency [5] 871 nM and 849 nM | Potency [7] 25.1 µM | Potency [4] 0.422 µM
inactive: Potency [1] | Potency [3]

CCO/N=C(\CC)C1=C(O)CC(c2c(C)cc(C)cc2C)CC1=O (stereo unspecified)
active: Potency [3] 4.48 µM
inactive: Potency [1] | Potency [2]

CC(C)NCC(O)c1ccc([N+](=O)[O-])cc1 (stereo unspecified)
inactive: Potency [1] | Potency [2] | Potency [3] | Potency [4] | Potency [8]

CC1=C(C(=O)O)N2C(=O)[C@@H](N)[C@H]2SC1
inactive: Potency [1] | % pathology change, negative = correction [2] 1.33% [at 19.1 µM] | Potency [3] | Potency [4]

CCCN(CCC)c1c([N+](=O)[O-])cc(S(N)(=O)=O)cc1[N+](=O)[O-]
inactive: Potency [1] | outcome [9] | outcome [10]
active: Potency [2] 28.2 µM | Potency [5] 29.1 µM | Potency [3] 3.77 µM | Potency [4] 9.69 µM | Potency [8] 12.2 µM | Potency [11] 89.7 µM

C[C@@H]1[C@H](O)[C@@H](C)C=CC=CCCC=CC=CC=CC=C[C@H](O[C@H]2O[C@@H](C)[C@H](O)[C@@H](N)[C@@H]2O)CC2O[C@](O)(C[C@@H](O)[C@H](O)CC[C@@H](O)C[C@@H](O)C[C@@H](O)CC(=O)O[C@H]1C)C[C@H](O)[C@H]2C(=O)O
inactive: Potency [1]

CO/C=C(/C(=O)OC)c1ccccc1Oc1cc(Oc2ccccc2C#N)ncn1
inactive: Potency [1] | Potency [2]
active: Potency [3] 3.66 µM | Potency [4] 24.3 µM

C#CCOC(=O)C1=CCCN(C)C1
inactive: Potency [1]

Cc1cc(O)ccc1Cl
inactive: Potency [1] | Potency [2] | Potency [5] | Potency [3] | Potency [6] | Potency [7] | Potency [4]

C=C1C[C@H]2[C@H]3CCC(=O)[C@@]3(C)CC[C@@H]2[C@@]2(C)C=CC(=O)C=C12
inactive: Potency [1]

COC(C)(C)CCCC(C)C/C=C/C(C)=C/C(=O)OC(C)C (stereo unspecified)
inactive: Potency [1] | Potency [2] | Potency [4] | Potency [8]

O=C(O)COc1nc(Cl)c(Cl)cc1Cl
inactive: Potency [1] | Potency [2] | Potency [3] | Potency [4]

ClC1=C(Cl)[C@]2(Cl)[C@@H]3[C@@H]4C[C@@H]([C@H]5O[C@@H]45)[C@@H]3[C@@]1(Cl)C2(Cl)Cl
inactive: Potency [1] | Potency [5]

CC(=O)[O][Hg][c]1ccccc1
inactive: Potency [1]
active: Potency [2] 2.82 µM | Potency [5] 0.617 µM | Potency [3] 2.45 µM | Potency [7] 1.58 µM | Potency [12] 1.07 µM | Potency [4] 0.596 µM | Potency [8] 0.531 µM
